Assay results published in ChEMBL document CHEMBL3988442, “University of Dundee, Small-Polar-MMV Screening Library” (2021).
Out of some 69,000 compounds screened, about 950 (1.4%) showed an effect of 50% or more. The list comes from a sample in which strong results are over-represented; it also holds similar structures and randomly drawn compounds.

tested on: Mycobacterium tuberculosis; assay: Cornell M. t heat shock assay; assay type: functional, organism-based; design: dose or concentration left out as unconfirmed; further: in the data most compounds retested in dose-response had high values

| Structure (SMILES) | Percent Effect |
| --- | --- |
| COc1ncccc1C(=O)N1CC[C@H]2C[C@H](c3nnc(C)[nH]3)O[C@@H]2C1.O=C(O)C(F)(F)F | -43.18% |
| CCc1c(C)sc2ncnc(N3C[C@H](O)[C@@H](N4CCCC4)C3)c12 | 59.45% |
| CN(C)C(=O)C1CCN(C2CCN(CC3CCC3)CC2)CC1.O=C(O)C(F)(F)F.O=C(O)C(F)(F)F | 5.992% |
| N#Cc1ccc(N2CCC3(CCC(=O)N3Cc3cccnc3)CC2)nc1.O=C(O)C(F)(F)F.O=C(O)C(F)(F)F | 16.15% |
| Cc1ccc(Cl)cc1N1CCC(CNC(=O)CCn2ccnn2)C1 (centres undefined) | 62.44% |
| CC(C)COC(=O)N1CC(=O)N(Cc2ccc(Cl)cc2)CC(O)C1 (centres undefined) | 47.42% |
| O=C(CN1CCc2ccccc21)Nc1ccc(OC(F)F)cc1 | 99.06% |
| NC(=O)N1C[C@H]2CN(Cc3nccs3)C[C@H]2C1.O=C(O)C(F)(F)F | -3.349% |
| CCc1cc(=O)n(CC(=O)NCC2CCCO2)c(-c2cccc(F)c2)n1 (centres undefined) | 19.5% |
| COc1cccc(CN2CC(O)CN(C(=O)C(C)(C)C)CC2=O)c1OC (centres undefined) | 90.93% |
| Cn1cc(CN2CCC[C@]3(C[C@H](Oc4ncccc4F)CO3)C2)cn1.O=C(O)C(F)(F)F.O=C(O)C(F)(F)F | 15.03% |
| CC(C)N1CCO[C@H]2CN(C(=O)c3ccccn3)C[C@H]21.O=C(O)C(F)(F)F.O=C(O)C(F)(F)F | -26.06% |
| Cc1nn(C)c(Cl)c1C1CCCN1C(=O)c1ccc(C(N)=O)cn1 (centres undefined) | -15.15% |
| O=C(Nc1ccccn1)c1csc(NC2CCCC2)n1 | 105.9% |
| CCC/N=c1/c(NC(=O)NCCOC)c(O)oc2ccccc12 | -14.33% |
| C=C/C=c1\c(=C/C)oc2c(NCc3ccccc3)nc(CC)nc12 | 75.04% |
| CSc1nc(N)c2c(n1)N=C1COC(O)=C1C2c1cccc(O)c1 (centres undefined) | 4.116% |
| Cc1cc(C)nc(N2CCCC(C(=O)Nc3n[nH]c(C(C)C)n3)C2)n1 (centres undefined) | 13.11% |
| Cc1cc(N2CCN(C(=O)[C@@H]3C[C@@H]4C=C[C@H]3C4)CC2)cc(C)n1 | -20.18% |
| Cn1cccc1C(=O)N1C[C@H]2CN(Cc3cccs3)C[C@H]2C1.O=C(O)C(F)(F)F | -10.6% |
| CS(=O)(=O)N1C[C@@H]2CC[C@H](C1)N(Cc1ccsc1)C2 | 18.67% |
| CCCS(=O)(=O)N1CCCC(c2nc(-c3ccccc3)c[nH]2)C1 (centres undefined) | 97.89% |
| CCN1CCC2(CC1)CC(NC(=O)c1c[nH]cn1)c1ccccc1O2 (centres undefined) | 11.74% |

| Structure (SMILES) | Percent Effect |
| --- | --- |
| CCOCC(=O)Nc1ncn(Cc2cccc(Br)c2)n1 | -16.14% |
| Cn1nc(CN2CCCCC2)c2c1CN(C(=O)c1cccc(C#N)c1)C2.O=C(O)C(F)(F)F | -14.41% |
| COCC(=O)NC1CC2(CCN(CCN(C)C)CC2)c2ccccc21 (centres undefined) | 10.28% |
| Cc1ccc2cc(C(=O)NCCN3CCS(=O)(=O)CC3)c(C)nc2c1 | 96.87% |
| O=C(O)C(F)(F)F.O=C(O)C(F)(F)F.c1cnc(N2CCC3(COCCN(CC4CCOCC4)C3)C2)nc1 (centres undefined) | -23.85% |
| O=C(Nc1cccc(F)c1)NC1CCN(Cc2ccncc2)CC1 | -8.889% |
| CN(C)c1ncc2c(c1C(=O)O)CCN(Cc1ccco1)C2.O=C(O)C(F)(F)F.O=C(O)C(F)(F)F | 10.22% |
| CN(Cc1ccccc1OC(F)(F)F)C(=O)C1CCCN(C(N)=O)C1 (centres undefined) | 92.25% |
| CNC(=O)[C@H]1C[C@@H]2CCN(c3nnc(C)s3)C[C@@H]2O1.O=C(O)C(F)(F)F | 0.7881% |
| c1ccc(OCCNCc2cccs2)nc1 | -4.17% |
| Cc1cccc(=O)n1CCCNc1nc(N(C)C)nc2c1CCNC2 | 44.77% |
| CCCN(Cc1nc2ccccc2[nH]1)Cc1ccccc1OC | 67.04% |
| Cc1nc(COCC2CN(C(N)=O)Cc3nccn3C2)cs1.O=C(O)C(F)(F)F (centres undefined) | -0.7889% |
| O=C(CN1CCCCCC1)NCc1cccnc1Oc1ccccc1 | 2.86% |
| CN(C)CC(=O)N1CCC2(CCc3ccc(-c4ccncc4)cc32)CC1.O=C(O)C(F)(F)F.O=C(O)C(F)(F)F | -52.11% |
| COC[C@@H]1CCC[C@@]12CN(Cc1ccc(C)s1)CCO2.O=C(O)C(F)(F)F | -18.91% |
| CCc1cnc(CN(C(C)=O)C2CCN(CCc3ccccn3)C2)o1 (centres undefined) | -12.32% |
| CO[C@H]1CCN(S(=O)(=O)c2cccnc2)[C@@H]2CN(CC3CC3)C[C@H]12.O=C(O)C(F)(F)F.O=C(O)C(F)(F)F | 2.331% |
| CCS(=O)(=O)CCNc1nc(C2CCCC2)nc2c1cnn2C | -23.34% |
| CCc1cnc(CN(C)C2CCN(CC(=O)Nc3cc(C)on3)C2)o1 (centres undefined) | -19.35% |
| Cc1csc(NC(=O)Cn2nc(C)ccc2=O)n1 | -1.06% |
| O=C(C1=CCCC1)N1CCC2(CC1)CC(Oc1cccnc1)CO2.O=C(O)C(F)(F)F (centres undefined) | -14.4% |
| O=C(O)C(F)(F)F.O=C(O)C(F)(F)F.O=C1NC2(CCN(Cc3cccs3)CC2)CC1c1ccncc1 (centres undefined) | -33.96% |

| Structure (SMILES) | Percent Effect |
| --- | --- |
| CN(C)c1nc2c(c(N3CCc4ccccc4C3)n1)CCNC2 | 101.7% |
| Cc1ccc(N2CCC3(CCN(C(=O)N(C)C)CC3)CC2)nn1.O=C(O)C(F)(F)F | 0.5325% |
| COCC(=O)N1C[C@@H](OCc2ccncc2)[C@@H]2OCCC[C@@H]21.O=C(O)C(F)(F)F | -15.14% |
| COCCN1C(=O)C[C@H]2[C@H]1CCN2Cc1ccccc1.O=C(O)C(F)(F)F | 3.349% |
| CC(CCSc1ccccc1)N1CCCN(C(N)=O)CC1 (centres undefined) | 30.42% |
| O=C(Cn1cccc2cc(-c3ccc(F)cc3)nc1-2)N1CCC(O)CC1 | -13.39% |
| Cl.O=C(C1CCCCC1)N1C[C@H]2CNC[C@H]2C1 | -3.289% |
| CCCn1cc(NC(=O)c2cccc(CN3CC[C@H](O)C3)c2)nn1 | 18.76% |
| CSc1ccccc1C(=O)N1C[C@H]2CC[C@@H]1CN(C(=O)C1CCC1)C2 | 6.914% |
| COc1coc(CN2CCCC(CCc3ccc(F)cc3)C2)cc1=O (centres undefined) | -2.405% |
| Cc1cc(=O)[nH]c(-n2nc(-c3ccccc3)cc2N)n1 | 105.3% |
| CCC(C)Oc1ccc(CNCCNC(C)=O)cc1Cl (centres undefined) | -0.254% |
| CCC(NC(=O)Nc1ccc(OC)c(C)c1)c1ccncc1 (centres undefined) | 91.94% |
| Cc1cnccc1CN1CC[C@H](Oc2cccc(F)c2)[C@@](C)(O)C1 | 101.8% |
| O=C(c1ccccc1)N1CC[C@H]2C[C@H](c3nnc(C4CC4)o3)O[C@@H]2C1 | 57.91% |
| CCOC(=O)Cc1csc(NC(=O)c2cc(=O)c(OC)c[nH]2)n1 | 26.29% |
| CS(=O)(=O)CCC(=O)NC1(c2cccc(C(F)(F)F)c2)CCC1 | -20.78% |
| Cn1ccnc1CN1CCc2onc(COCC3CC3)c2C1.O=C(O)C(F)(F)F | 34.07% |
| CN(C)c1ccc(CNCc2cnc(N3CCOCC3)nc2)cn1.Cl | -4.55% |
| Cc1ccc(CN(CCCn2ccnc2)Cc2cnc(N(C)C)nc2)s1.O=C(O)CC(O)(CC(=O)O)C(=O)O | -30.9% |
| O=C(CCc1ccco1)Nc1cc(C(F)(F)F)c[nH]c1=O | -7.508% |
| CCN1C[C@H]2[C@@H](C1)N(S(=O)(=O)c1ccccc1)CC[C@H]2OC.O=C(O)C(F)(F)F | 4.433% |
| Cc1nnc(CN(C)C2CCN(Cc3nc4ccccc4n3C)C2)o1 (centres undefined) | 28.12% |

| Structure (SMILES) | Percent Effect |
| --- | --- |
| CC(C(N)=O)n1nc(-c2cccs2)cc(N)c1=O (centres undefined) | 10.66% |
| Cc1nn(C)cc1CN1CCCCCC1c1ccccc1Cl (centres undefined) | -8.916% |
| Cc1ncccc1-c1cc2cccnc2n1CCCNC(=O)C(C)(C)C.Cl | 11.8% |
| CN(Cc1ccncc1)C1COC2(CCN(Cc3cccs3)CC2)C1.O=C(O)C(F)(F)F.O=C(O)C(F)(F)F.O=C(O)C(F)(F)F (centres undefined) | 10.37% |
| c1ccc2c(c1)CN(c1ncnc3sc4c(c13)CCNC4)CCO2 | 1.883% |
| CCS(=O)(=O)Nc1ccc2c(c1)C1(CCOCC1)CN2C.O=C(O)C(F)(F)F | 36% |
| CC(=O)N1CCC(c2nccnc2Nc2cnccn2)CC1 | 19.92% |
| COC1COC2(CCN(Cc3cccc(Cl)c3)CC2)C1.O=C(O)C(F)(F)F (centres undefined) | -14.26% |
| COCC(=O)N1CCC2(CC1)CC(COC)N(Cc1ccccn1)C2.O=C(O)C(F)(F)F (centres undefined) | 9.323% |
| Clc1ccccc1C1(c2ccnc(C3CC3)n2)CCNCC1 | -18.26% |
| Fc1ccc(CN2CCC(F)(F)C3(CCN(c4cnccn4)C3)C2)cc1.O=C(O)C(F)(F)F.O=C(O)C(F)(F)F (centres undefined) | 3.728% |
| C=C1C(C)(C)[C@H]2CC[C@]1(C(=O)N1CCC(n3cc(CCO)nn3)CC1)C2 | -7.185% |
| O=C(CN1C[C@H]2CC[C@@H]1CN(Cc1ccccn1)C2)Nc1ccccc1 | 12.62% |
| Cc1nnc(NCc2ccccc2Cl)c(C#N)c1C | 29.74% |
| c1ccc(CCN2CCCC2c2ccnc(Nc3ncccn3)n2)cc1 (centres undefined) | 91.35% |
| Cc1nccc(C2CCCCN2Cc2ccccc2)n1 (centres undefined) | -13.8% |
| CCN1CCOCC2(CCCN(C(=O)c3conc3C)C2)C1.O=C(O)C(F)(F)F (centres undefined) | -3.777% |
| NC[C@H]1CC[C@H](C(NC(=O)C2CC2)c2ccccn2)CC1 (some centres undefined) | -11.64% |
| O=c1[nH]c(-c2ccccn2)nc2c1CCN(Cc1cccc(O)c1)C2 | 53.42% |
| Cc1cc(Oc2ccc(NC(=O)C3CC3)cc2)cc(C2CCNCC2)n1.Cl | 4.147% |
